Experimental findings from PubChem BioAssay (NCATS) are described below.

Molecules are shown by their SMILES. Active and inactive are the calls of the source. Calls come from the whole dose curve; as a rule, active = well fitted curve in the direction sought with a large enough effect; inconclusive = small, poorly fitted or top-dose-only effect, or another doubt; inactive = no such curve, though single readings can be large or run the other way.

This experiment is described as follows: Cellular Toxicity (caspase-3) HUV-EC-C (AID 656).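 Note: cells exposed to compound for 16 h.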 The settings on record: HUV-EC-C cells, caspase-3 activation (apoptosis), vehicle = 0, 100 µM tamoxifen = 100%; series mostly up to 92.2 µM; caspase-3 activation: at the top concentration. An excerpt: NIH Chemical Genomics Center [NCGC]
NIH Molecular Libraries Screening Centers Network [MLSCN]
National Institutes of Environmental Health Sciences [NIEHS]
National Toxicology Program [NTP]
We have developed a 1536-well cell-based assay for quantitative high throughput screening (qHTS) against a number of cell lines to determine in vitro caspase 3/7 of small molecules. This particular assay uses the HUV-EC-C cell line which is derived from normal human vascular endothelial cells.
NCGC Assay Protocol Summary:
The Caspase-Glo 3/7 assay (Promega) is a homogeneous method to measure caspase-3 and caspase-7 activities in cultured cells. The quantitation of caspase 3/7 activity is based on the cleavage of a peptide-aminoluciferin substrate. After caspase cleaves the substrate the free aminoluciferin is liberated and serves as the substrate of luciferase, which generates the light. The luminescent signal is proportional to amount of caspase 3/7 activity present.
Using the Caspase-Glo 3/7 assay, the amount of caspase 3/7 activity was measured in the HUV-EC-C cell line with complete culture medium following compound treatment for 16 hours. The assay was performed in opaque white 1536-well plates. In the screen, tamoxifen and doxorubicin were used as positive controls. Library compounds were measured for their ability to cause the activation of caspase 3/7 in the cell line, as reflected by an increase in luminescence signal, in a concentration-dependent manner. Data were normalized to the controls for basal activity (DMSO only) and 100% stimulation (100 uM tamoxifen). AC50 values were determined from concentration-response data modeled with the standard Hill equation.
qHTS protocol for caspase 3/7 assay in HUV-EC-C cell line
[Step] [Parameter] [Value] [Description]
1. Reagent; 5 uL; 1000 HUV-EC-C cells/well
2. Time; 5 hr; 37 °C incubation
4. Controls; 23 nL; Tamoxifen 0.23 uM to 100 uM & doxorubicin 7.0 pM to 100 uM
5. Time; 16 hr; 37 °C incubation
6. Reagent; 5 uL; Caspase-Glo 3/7 reagent
7. Time; 20 min; Room Temperature
8. Detection; Luminescence; Viewlux plate reader
Keywords: caspase 3/7, apoptosis, HUV-EC-C cell line, luminescence, NTPHTS, NTPHTS_NCGC, NIEHS, EPA, DSSTox, MLSMR, MLSCN, NIH Roadmap, qHTS, NCGC
For `O=[N+]([O-])c1cccc(C(F)(F)F)c1`, the “caspase-3 activation” value was 3.1% (inactive).
Next, `c1ccc2c(c1)Oc1ccccc1S2`: 1.3% (inactive).
In the case of `O=C(O)c1cc(Cl)cc(Cl)c1`, the “caspase-3 activation” value is 1.1% (inactive).
Regarding `CCCCC/C=C/C=C/C=O`, the “caspase-3 activation” value was 7.81% (inactive).
For `CNC(=O)N(c1ccccc1)c1ccccc1` the value was -1.12% (inactive); for `C1CCCC1`, -1.4% (inactive).
For `Cc1c(N)cccc1N` the value was 1.34% (inactive); for `Nc1cccc2c(=O)[nH][nH]c(=O)c12`, 0.769% (inactive).
Regarding `CCCOCC(C)O` (stereo not given), the “caspase-3 activation” value is 6.55% (inactive).
In the case of `Cc1cccc(C)c1O`, the “caspase-3 activation” value is 0.252% (inactive).
Next, `Cc1cccc2sc(N)nc12`: -4.31% (inactive).
Next, `CC(=O)OCc1ccco1`: -5.5% (inactive); `Clc1ccc(Cl)c(Cl)c1Cl`: 1.61% (inactive); `CC(C)Nc1ccccc1`: 0.865% (inactive).
As for `Cc1cccc2cccnc12`, the “caspase-3 activation” value is 1.45% (inactive).
For `Cc1ccc2cccnc2c1` the value was 3.64% (inactive); for `c1ccc(Nc2ccccc2)cc1`, 1.09% (inactive).
For `NCCCCCCN` the value was -1.57% (inactive); for `C=CCn1c(=O)n(CC=C)c(=O)n(CC=C)c1=O`, -2.93% (inactive).
As for `C1COC1`, the “caspase-3 activation” value was 2.24% (inactive).
Take `CCNS(=O)(=O)c1ccc(C)cc1`: the “caspase-3 activation” value is -0.795% (inactive).
On to `O=[N+]([O-])c1ccc(NCCO)c(OCCO)c1`, for which the “caspase-3 activation” value is -2.24% (inactive).
Next, `Nc1ccc([N+](=O)[O-])c(N)c1`: -2.61% (inactive).
For `Cc1c(N)cccc1[N+](=O)[O-]` the value was 0.335% (inactive); for `C=Cc1ccccc1C=C`, -5.11% (inactive); for `Cc1cccc(C)c1`, 1.39% (inactive).
On to `CC(C)(O)CCC(C)(C)O`, for which the “caspase-3 activation” value is -0.77% (inactive).
For `C/C=C1\CC2C=CC1C2` (stereo not given) the value was -4.27% (inactive); for `CCOc1cccc(N)c1`, 4.66% (inactive); for `O=Cc1c(Cl)cccc1Cl`, 14% (inactive).
As to `Cc1ccc(Cl)cc1`, the “caspase-3 activation” value is 8.05% (inactive).
Next, `CCOCCOCC`: 5.49% (inactive); `O=C(Cl)c1cccc([N+](=O)[O-])c1`: -0.74% (inactive); `CCCCCCC=O`: 3.06% (inactive).
For `CC(C)(C)OCC1CO1` (stereo not given) the value was -0.439% (inactive).
For the compound `CC(=O)Nc1ccc(N)cc1`, the “caspase-3 activation” value is 1.29% (inactive).
Consider `Oc1c(Cl)ccc(Cl)c1Cl`, for which the “caspase-3 activation” value was 1.51% (inactive).
Next, `CC(C)=CCC/C(C)=C/C=O`: -2.08% (inactive); `c1ccsc1`: -1.41% (inactive).
For `CC=C(Cl)Cl` the value was -2.4% (inactive).
